From PubChem BioAssay AID1159580 (chemical genetic matrix, 2015)
Several values for one entry are separate records, joined by “and”; a condition that tells them apart may be missing. Identical values can stand only once. About 2,000 (36%) of roughly 5,500 compounds were called active. Roughly 18% stayed inconclusive and do not appear here. Cut-off read from the data, not from the text of the source: active = normalized growth mostly below about 0.91 (no sharp cut-off); inconclusive = no clear call, values can overlap the other calls; inactive = mostly above about 0.92. The list shows a part of the results.

Experiment: chemical genetic growth profiling, strain panel (AID 1159580);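 note: tested at 20 µM; growth read once vehicle control cultures reached saturation at 30 °C; 1 = growth at the plate median or of vehicle wells; lower values mean less growth of the strain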
Details: S. cerevisiae deletion strains, growth OD

Measured: normalized growth

CC1(C)C[C@@H]2C(=O)CC[C@H]3O[C@]3(C)CC[C@H]21
inactive: locus YAL013W, strain DEP1, active compounds read low 1.01 | locus YAL021C, strain ccr4, active compounds read low 0.98 | locus YAL026C, strain drs2, active compounds read low 1.04 | locus YAL030W, strain snc1, active compounds read low 1.01 | locus YBL061C, strain skt5, active compounds read low 1.03 | locus YBR009C, strain hhf1, active compounds read low 1.02 | locus YBR021W, strain FUR4, active compounds read low 1.01 | locus YBR023C, strain chs3, active compounds read low 1.02 | locus YBR171W, strain sec66, active compounds read low 1.02 | locus YBR229C, strain ROT2, active compounds read low 1 | locus YBR231C, strain swc5, active compounds read low 1 | locus YBR279W, strain paf1, active compounds read low 1 | locus YCL011C, strain gbp2, active compounds read low 1.02 | locus YCL016C, strain dcc1, active compounds read low 1.01 | locus YCL029C, strain bik1, active compounds read low 0.994 | locus YCL061C, strain MRC1, active compounds read low 1.01 | locus YCL069W, strain vba3, active compounds read low 1.01 | locus YCR088W, strain abp1, active compounds read low 1.01 | locus YDL005C, strain med2, active compounds read low 1.01 | locus YDL035C, strain GPR1, active compounds read low 1.01 | locus YDL040C, strain nat1, active compounds read low 1.02 | locus YDL074C, strain BRE1, active compounds read low 1.04 | locus YDL101C, strain DUN1, active compounds read low 1.02 | locus YDL134C, strain PPH21, active compounds read low 1.01 | locus YDL185W, strain tfp1, active compounds read low 0.995 | locus YDL192W, strain arf1, active compounds read low 0.996 | locus YDR001C, strain nth1, active compounds read low 1.02 | locus YDR069C, strain doa4, active compounds read low 1.03 | locus YDR101C, strain arx1, active compounds read low 0.986 | locus YDR137W, strain rgp1, active compounds read low 1.02 | locus YDR150W, strain NUM1, active compounds read low 1.01 | locus YDR159W, strain sac3, active compounds read low 1.05 | locus YDR162C, strain NBP2, active compounds read low 1.02 | locus YDR195W, strain ref2 1.01 | locus YDR297W, strain sur2, active compounds read low 1.01 | locus YDR318W, strain mcm21, active compounds read low 0.994 | locus YDR334W, strain swr1, active compounds read low 1.01 | locus YDR335W, strain msn5, active compounds read low 1.01 | locus YDR388W, active compounds read low 0.996 | locus YDR392W, strain spt3, active compounds read low 0.914 | locus YDR502C, strain sam2, active compounds read low 0.994 | locus YEL003W, strain gim4, active compounds read low 1.01 | locus YEL037C, strain rad23, active compounds read low 1.01 | locus YEL061C, strain CIN8 (second series), active compounds read low 1.02 | locus YEL061C, strain CIN8, active compounds read low 1 | locus YER015W, strain faa2, active compounds read low 1.01 | locus YER016W, strain bim1, active compounds read low 1.01 | locus YER110C, active compounds read low 0.989 | locus YER111C, strain swi4, active compounds read low 1.01 | locus YER155C, strain BEM2 (second series), active compounds read low 1.03 | locus YER155C, strain BEM2, active compounds read low 1 | locus YER167W, strain BCK2, active compounds read low 1.01 | locus YFR010W, strain ubp6, active compounds read low 1.04 | locus YGL078C, strain dbp3, active compounds read low 0.999 | locus YGL086W, strain mad1, active compounds read low 0.966 | locus YGL167C, strain pmr1, active compounds read low 1.02 | locus YGL173C, strain kem1, active compounds read low 1.03 | locus YGL227W, strain vid30, active compounds read low 1.01 | locus YGL240W, strain doc1, active compounds read low 1.02 | locus YGL248W, strain PDE1, active compounds read low 1 | locus YGL253W, strain hxk2, active compounds read low 1.03 | locus YGR078C, strain PAC10, active compounds read low 1.02 | locus YGR135W, strain pre9, active compounds read low 0.999 | locus YGR229C, strain SMI1, active compounds read low 1.01 | locus YGR252W, strain gcn5, active compounds read low 1.01 | locus YHR013C, strain ard1, active compounds read low 1.03 | locus YHR027C, strain rpn1, active compounds read low 1.02 | locus YHR030C, strain SLT2, active compounds read low 1.01 and 0.967 | locus YHR079C, strain IRE1 (second series), active compounds read low 0.996 | locus YHR079C, strain IRE1, active compounds read low 0.953 | locus YHR094C, strain hxt1, active compounds read low 0.998 | locus YHR129C, strain ARP1, active compounds read low 1.01 | locus YHR142W, strain chs7, active compounds read low 1.02 | locus YHR200W, strain rpn10, active compounds read low 0.997 | locus YIL066C, strain RNR3, active compounds read low 1 | locus YIL073C, strain SPO22, active compounds read low 0.968 | locus YIL125W, strain kgd1, active compounds read low 0.998 | locus YIR030C, strain dcg1, active compounds read low 0.986 | locus YJL092W, strain hpr5, active compounds read low 1.02 | locus YJL095W, strain BCK1 (second series), active compounds read low 1.04 | locus YJL095W, strain BCK1, active compounds read low 1.01 and 0.961 | locus YJL115W, strain asf1, active compounds read low 1.01 | locus YJL129C, strain trk1, active compounds read low 1.02 | locus YJL134W, strain LCB3, active compounds read low 1.01 | locus YJL154C, strain vps35, active compounds read low 1.01 | locus YJL164C, strain tpk1, active compounds read low 0.995 | locus YJL166W, strain qcr8, active compounds read low 1.04 | locus YJL168C, strain set2, active compounds read low 0.994 | locus YJL187C, strain SWE1 (second series), active compounds read low 1.02 | locus YJL187C, strain SWE1, active compounds read low 1 | locus YJR043C, strain POL32, active compounds read low 1 | locus YJR066W, strain TOR1, active compounds read low 0.998
